# Bioassay records as filed in PubChem.
# Hits are enriched below; roughly 2.3% of the tested compounds scored in any of these assays.
# Fam108B inh: Fam108B inhibition, counter-screen for RBBP9 inhibitors; recombinant Fam108B, FP-Rh probe fluorescence polarization; inhibition, % at 9.51 µM; 300,000 compounds, 0.33% hits; AID 1947;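 active means inhibition above the screen mean inhibition plus 3 SD, computed separately per campaign, cut at about 18% in these data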;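 further: inhibitors lower polarization as less probe binds the enzyme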
# PAD4 FP inh: inhibitors of human PAD4; Q9UM07; recombinant PAD4, RCA probe fluorescence polarization; inhibition, % at 6.36 µM; 330,000 compounds, 0.41% hits;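 active means percent inhibition above a cutoff equal to the mean of all tested compounds plus 3 SD, cut at about 15% in these data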;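 further: 0% = PAD4 with RCA probe and DMSO and 100% = probe without PAD4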
# GSTO1 counter: blocks human GSTO1 in RBBP9 counter-screen; P78417; recombinant GSTO1, activity-based probe fluorescence polarization; inhibition, % at 5.96 µM; 300,000 compounds, 1.1% hits; AID 1974;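 active means inhibition above the campaign mean inhibition plus 3 SD, cut at about 35% in these data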;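 further: 0% = GSTO1-1 with DMSO and 100% = wells lacking GSTO1-1 enzyme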
# PME-1 primary: PME-1 (human) inhibition. Q9Y570. recombinant PME-1, FP-Rh probe fluorescence polarization. inhibition, % at 5.9 µM. 320,000 compounds, 0.53% hits;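 active means inhibition above the campaign mean of all compounds plus 3 SD, cut at about 26% in these data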;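 further: competitive labeling of PME-1 active site by serine hydrolase directed probe; 0% = PME-1 with DMSO and 100% = wells lacking PME-1 enzyme; inhibitors block probe labeling so polarization falls and inhibition rises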
# pPAFAH FP inh: inhibitors of human plasma PAF acetylhydrolase (pPAFAH) | recombinant pPAFAH, FP-rhodamine probe fluorescence polarization | inhibition, % at 3.39 µM | 330,000 compounds, 1.5% hits | AID 463082;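 active means inhibition above the mean inhibition across the screen plus 3 SD, cut at about 25% in these data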;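 further: inhibitors block binding of the rhodamine activity-based probe so polarization drops; 0% = enzyme with DMSO and 100% = wells lacking pPAFAH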
# Target sequence (Q13093 whole entry, looked up): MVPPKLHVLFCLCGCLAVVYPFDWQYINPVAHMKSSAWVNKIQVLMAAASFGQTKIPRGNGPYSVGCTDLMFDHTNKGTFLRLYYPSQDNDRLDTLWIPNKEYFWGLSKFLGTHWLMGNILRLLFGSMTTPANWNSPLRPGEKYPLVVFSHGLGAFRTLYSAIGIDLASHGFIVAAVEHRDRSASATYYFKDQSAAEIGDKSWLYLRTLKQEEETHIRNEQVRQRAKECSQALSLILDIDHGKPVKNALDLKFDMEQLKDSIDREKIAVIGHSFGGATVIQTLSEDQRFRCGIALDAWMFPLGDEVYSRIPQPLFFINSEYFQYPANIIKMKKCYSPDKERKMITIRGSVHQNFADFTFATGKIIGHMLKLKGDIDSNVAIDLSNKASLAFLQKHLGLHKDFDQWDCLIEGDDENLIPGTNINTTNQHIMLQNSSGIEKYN
# Active calls of the source: *; · = no result shown.
SMILES,Fam108B inh,PAD4 FP inh,GSTO1 counter,PME-1 primary,pPAFAH FP inh
Cc1ccc(SCC(=O)OCC(=O)N(C)CC(=O)Nc2ccc(F)cc2)cc1,6,0,-1,-1,27*
O=C(COC(=O)C1CC2C=CC1C2)Nc1ccc2c(c1)OC(F)(F)O2 (centres undefined),0,-1,2,-2,26*
Cc1cc(S(=O)(=O)Nc2ccc(C(=O)NCC3CCCO3)cc2)ccc1F (centres undefined),·,-2,·,·,3
O=C(Oc1oc(-c2ccco2)nc1C=Nc1ccc(Cl)cc1)c1ccco1,3,-1,0,4,26*
O=C(O)c1cc(N/N=C/c2c[nH]c3ccccc23)ccc1Cl,6,-2,18,4,12
Cc1cc(C)c2nc(NNC(=O)c3cc(=O)c4ccccc4o3)sc2c1,2,-3,18,21,26*
Cc1nn(-c2ccccc2)c(C)c1NC(=O)COC(=O)CCc1ccccc1,-5,-3,-3,3,7
CCOc1cc(/C=N/N=C2/NC(=O)C(CC(=O)O)S2)ccc1OCc1ccc(Cl)cc1 (centres undefined),2,3,2,25,25*
COc1ccc(S(=O)(=O)N(C(=O)C(C)C)c2ccc3oc(=O)sc3c2)cc1,5,14,15,2,9
Nc1ccc2c(c1)N1CCN=C1S2,2,3,3,1,-1
CCN1C(=O)[C@@H]2[C@H](C1=O)[C@@H]1CC(C(=O)OC)=C[C@@H](C(=O)OC)C3C1=C(C(=O)C3(CC)CC)[C@@H]2C (some centres undefined),4,0,12,6,9
Cc1nn(-c2ccccc2Cl)c(Cl)c1/C=N/Nc1cccc(C(=O)O)c1,2,1,1,-2,-4
O=C(NC(Nc1nc2ccc([N+](=O)[O-])cc2s1)(C(F)(F)F)C(F)(F)F)c1ccccc1Cl,3,-2,-9,-1,33*
COc1ccccc1N1CCN(C(=O)c2ccc3c(c2)NC(=O)C(CSCc2ccccc2C)N3)CC1 (centres undefined),9,-14,-11,4,25*
C/C=C/C=C/[C@H]1Cc2cc(O)cc(O)c2O1,3,9,17,4,36*
Cc1cc(=O)[nH]c(N/N=C/c2cc(C)n(-c3ccccc3)c2C)n1,-1,-1,-1,1,31*
CCOC(=O)Cc1[nH]nc2c1C(c1cc(OC)ccc1OC)C(C#N)=C(N)O2 (centres undefined),3,-7,8,-4,-3
COc1ccc(/C=C/c2c(-c3ccc(OC)cc3)oc3cccnc23)cc1,1,0,1,27*,5
Cc1cc(=O)oc2cc(OCCSc3nnc(-c4ccccc4)o3)ccc12,0,-1,15,-3,0
N#Cc1sc2nc3c(c(-c4ccco4)c2c1N)CCCC3,4,4,6,9,8
CCN(C(=O)/C=C/c1ccc(OC)cc1)C1CCS(=O)(=O)C1 (centres undefined),-1,-2,0,-3,2
COC(=O)/C(=N/Nc1ccccc1C)N1CCCc2ccccc21,0,1,3,-2,7
CC(=O)Nc1ccc(SCCN2CC[C@@H](C)CCC2=O)cc1,·,1,·,-2,-2
COc1ccc(NC(=S)NNC(=O)CNc2ccc(Cl)cc2)cc1,2,-2,10,3,3
O=C(N[C@@H](Cc1ccccc1)C(=O)O)c1ccc(C(F)(F)F)cc1,-4,-2,6,1,-2
SMILES,Fam108B inh,PAD4 FP inh,GSTO1 counter,PME-1 primary,pPAFAH FP inh
O=C(CNC(c1ccccc1)c1ccccc1)Nc1ccccc1Br,0,-3,4,-8,32*
Cc1cccc(-n2ccc(=O)c(C(=O)Nc3ccc(S(=O)(=O)Nc4nccs4)cc3)n2)c1,-1,-1,-5,0,6
O=C(Nc1cccc(S(=O)(=O)N2CCCCCC2)c1)C1CC(=O)N(c2ccc3c(c2)OCCO3)C1 (centres undefined),5,5,6,2,4
CC(OC(=O)c1ccc(Cl)c(S(N)(=O)=O)c1)C(=O)NCc1ccc2c(c1)OCO2 (centres undefined),-3,1,2,1,3
Cc1cc(N(C)C)ccc1N=Nc1ccc2ncccc2c1,11,1,8,32*,12
CCOC(=O)CSc1nc2cc3c(cc2cc1C#N)OCCO3,-2,-2,11,34*,2
Cc1c(C)c2ccc(OCC(=O)Nc3ccc(S(N)(=O)=O)cc3)c(C)c2oc1=O,-4,-12,-24,-5,1
COCCN(CC(=O)Nc1cccc(C)c1C)C(=O)Cn1c(=O)cnc2ccccc21,·,-3,·,0,-2
CC(C)C(C(=O)NCC1CCCO1)N(Cc1ccco1)C(=O)CNS(=O)(=O)c1ccc(F)cc1 (centres undefined),2,2,5,3,34*
Cc1cccc(NC(=O)COC(=O)Cc2cccs2)c1C,1,-9,11,-6,25*
C=C(C(=O)Oc1c(C(C)(C)C)cccc1C(C)(C)C)c1ccccc1,·,-1,·,-2,0
COc1ccccc1/C=C1\SC(=S)N(CCC(=O)NNC(=O)c2ccccc2OC)C1=O,0,-9,1,4,8
COC(=O)c1cc(NC(=O)CN(C)C2CCS(=O)(=O)C2)cc(C(=O)OC)c1 (centres undefined),·,-9,·,·,4
COc1ccc(NS(=O)(=O)c2cccc(C(=O)NCC(c3ccco3)N(C)C)c2)cc1 (centres undefined),1,1,5,6,26*
COc1cccc(-c2nc(NC3CCCC3)c3ccccc3n2)c1O,15,2,5,27*,17
O=C(N/N=C\c1ccc(COc2ccc([N+](=O)[O-])cc2)o1)c1cccc(Cl)c1,13,5,-2,36*,2
O=C1C(C2=C(O)c3ccccc3C2=O)=Nc2ccccc21,16,-62,-13,6,26*
CCN1C(=O)c2ccccc2S(=O)c2ccc(C(=O)NCc3ccccn3)cc21 (centres undefined),2,4,37*,6,1
COc1ccc(-c2nn(-c3ccccc3)cc2/C=C/C(=O)N2CCOCC2)cc1OC,1,-6,-2,2,0
Cc1ccc(/C=C2\SC(N3CCN(C(c4ccccc4)c4ccccc4)CC3)=NC2=O)o1,-1,-15,-8,-7,27*
O=[N+]([O-])c1cc(CN2CCCC2)c2cccnc2c1O,7,-24,47*,-14,66*
CC(C)(C)n1nnnc1C(c1cccs1)N(Cc1cccnc1)Cc1ccco1 (centres undefined),-1,9,3,30*,2
COc1ccc(NC(=O)c2c[nH]n3c(=O)cc(C4CCN(C(=O)OC(C)(C)C)CC4)nc23)cc1Cl,5,-3,-4,33*,16
O=S(=O)(Nc1c(S(=O)(=O)c2ccccc2)c2nc3ccccc3nc2n1C1CCCCC1)c1ccccc1,3,-8,49*,-10,20
O=C(NNC(=O)c1cc2ccccc2cc1O)Nc1ccc(F)cc1F,0,0,-1,2,26*
CSc1cccc(CN2CCCC(CNC(=O)c3ccco3)C2)c1 (centres undefined),-3,-1,4,-1,6
